This passage reports binding signal results from PMC7862700, “An all-to-all approach to the identification of sequence-specific readers for epigenetic DNA modifications on cytosine”.

What all share (experiment): DAPPL (digital affinity profiling via proximity ligation, sequencing); 10 mM Tris-HCl pH 7.5, 50 mM NaCl, 1 mM DTT, 4% glycerol, room temperature, 30 min; GST-TFs on glutathione beads, 16-mer random dsDNA library, 0.1% formaldehyde crosslink after washing; high values mean tight binding
The target of one experiment is T1, FLI1 (Homo sapiens, UniProt Q01543 1-452).
T1 sequence: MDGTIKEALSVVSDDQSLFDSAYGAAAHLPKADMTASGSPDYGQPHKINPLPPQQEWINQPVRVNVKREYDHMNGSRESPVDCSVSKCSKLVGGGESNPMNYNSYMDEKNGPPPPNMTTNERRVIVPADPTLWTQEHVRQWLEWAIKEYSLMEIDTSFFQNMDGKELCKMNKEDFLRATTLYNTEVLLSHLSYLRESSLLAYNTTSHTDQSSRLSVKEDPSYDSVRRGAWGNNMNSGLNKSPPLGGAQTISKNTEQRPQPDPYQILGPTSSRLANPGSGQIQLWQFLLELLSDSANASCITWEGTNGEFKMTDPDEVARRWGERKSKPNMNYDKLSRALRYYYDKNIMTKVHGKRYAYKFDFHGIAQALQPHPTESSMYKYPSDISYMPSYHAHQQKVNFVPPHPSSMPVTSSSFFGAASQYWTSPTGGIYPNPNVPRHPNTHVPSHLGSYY
The settings on record: protein: recombinant; tags: N-terminal GST; dsDNA, one strand shown. The procedure, abridged: (§1)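 Each value of binding signal is a hexamer's read frequency for a factor divided by the same hexamer's frequency in the tag-only sample. Barcoded, bead-captured GST fusions of human transcription factors made in yeast were pooled with that sample and incubated with 200 nmole of a random double-stranded 16-mer DNA library in Tris/NaCl/DTT/glycerol buffer at room temperature for 30 min. Washing, 0.1% formaldehyde crosslinking, proximity ligation, PCR and Illumina NextSeq500 sequencing followed.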

For another experiment, the target named is T2, ELK1 (Homo sapiens, UniProt P19419 1-428).
T2 sequence: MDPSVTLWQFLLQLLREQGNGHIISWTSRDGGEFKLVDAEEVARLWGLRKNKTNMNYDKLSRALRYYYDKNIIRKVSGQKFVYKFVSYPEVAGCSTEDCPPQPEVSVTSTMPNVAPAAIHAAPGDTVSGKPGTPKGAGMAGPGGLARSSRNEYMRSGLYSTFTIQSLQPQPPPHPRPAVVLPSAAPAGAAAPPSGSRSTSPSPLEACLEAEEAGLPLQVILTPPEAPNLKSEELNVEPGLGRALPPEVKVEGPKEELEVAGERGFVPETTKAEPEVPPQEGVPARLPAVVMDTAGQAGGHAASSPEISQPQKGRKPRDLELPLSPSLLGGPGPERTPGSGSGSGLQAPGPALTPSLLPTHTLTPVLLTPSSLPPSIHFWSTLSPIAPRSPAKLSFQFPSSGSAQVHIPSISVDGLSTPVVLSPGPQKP
To be noted: protein: recombinant; tags: N-terminal GST; dsDNA, one strand shown. The gist of the method:
as §1

For another experiment, the target named is HSF1 (Homo sapiens, UniProt Q00613 1-529). The settings on record: protein: recombinant; tags: N-terminal GST; chain copies: 3; dsDNA, one strand shown. The procedure, abridged: as §1
HSF1, sequence (Q00613 whole entry): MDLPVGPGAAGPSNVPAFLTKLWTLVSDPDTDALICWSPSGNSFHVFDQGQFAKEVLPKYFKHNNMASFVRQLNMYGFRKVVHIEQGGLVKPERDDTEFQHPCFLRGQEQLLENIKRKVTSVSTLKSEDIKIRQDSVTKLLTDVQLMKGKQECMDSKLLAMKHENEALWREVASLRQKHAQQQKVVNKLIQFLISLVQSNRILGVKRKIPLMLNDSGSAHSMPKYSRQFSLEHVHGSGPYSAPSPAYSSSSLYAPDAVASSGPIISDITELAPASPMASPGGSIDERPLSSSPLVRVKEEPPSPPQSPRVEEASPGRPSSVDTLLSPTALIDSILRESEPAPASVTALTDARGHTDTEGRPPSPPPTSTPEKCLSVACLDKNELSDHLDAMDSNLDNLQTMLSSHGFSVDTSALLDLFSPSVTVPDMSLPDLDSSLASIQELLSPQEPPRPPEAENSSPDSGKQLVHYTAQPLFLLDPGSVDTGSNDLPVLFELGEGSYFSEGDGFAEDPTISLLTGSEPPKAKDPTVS
The target of the next experiment is ELF4 (Homo sapiens, UniProt Q99607 1-663). The settings on record: protein: recombinant; tags: N-terminal GST; dsDNA, one strand shown. The gist of the method:
as §1

A further experiment deals with T3, ELF3 (Homo sapiens, UniProt P78545 1-371).
T3 sequence: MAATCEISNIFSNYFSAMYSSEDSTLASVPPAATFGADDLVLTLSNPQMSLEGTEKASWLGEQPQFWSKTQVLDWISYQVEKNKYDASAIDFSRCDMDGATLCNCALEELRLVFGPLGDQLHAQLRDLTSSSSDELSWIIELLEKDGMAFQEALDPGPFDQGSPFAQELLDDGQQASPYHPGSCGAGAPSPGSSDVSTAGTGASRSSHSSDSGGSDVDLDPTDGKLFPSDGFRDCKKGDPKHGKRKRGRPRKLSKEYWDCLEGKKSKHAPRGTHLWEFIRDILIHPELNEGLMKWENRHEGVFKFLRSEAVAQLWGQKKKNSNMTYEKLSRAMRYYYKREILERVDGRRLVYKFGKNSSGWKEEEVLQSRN
To be noted: protein: recombinant; tags: N-terminal GST; dsDNA, one strand shown. The gist of the method:
as §1

For a further experiment, the target named is T4, ERF (Homo sapiens, UniProt P50548 1-548).
T4 sequence: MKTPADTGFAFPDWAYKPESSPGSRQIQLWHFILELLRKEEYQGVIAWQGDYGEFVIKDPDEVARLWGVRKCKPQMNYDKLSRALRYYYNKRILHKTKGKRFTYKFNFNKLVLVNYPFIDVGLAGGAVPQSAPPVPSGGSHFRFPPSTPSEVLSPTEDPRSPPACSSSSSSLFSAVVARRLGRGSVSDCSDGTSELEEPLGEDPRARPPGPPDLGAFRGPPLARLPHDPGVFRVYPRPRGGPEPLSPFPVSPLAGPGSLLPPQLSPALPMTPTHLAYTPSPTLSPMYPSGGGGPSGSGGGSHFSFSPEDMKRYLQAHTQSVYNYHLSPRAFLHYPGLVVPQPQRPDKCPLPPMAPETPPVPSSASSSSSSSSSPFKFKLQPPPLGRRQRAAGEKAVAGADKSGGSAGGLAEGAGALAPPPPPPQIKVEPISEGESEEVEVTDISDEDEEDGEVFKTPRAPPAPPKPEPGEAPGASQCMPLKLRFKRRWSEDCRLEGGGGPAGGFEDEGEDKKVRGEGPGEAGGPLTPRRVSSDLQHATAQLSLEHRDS
To be noted: protein: recombinant; tags: N-terminal GST; dsDNA, one strand shown. The procedure, abridged:
as §1

The next experiment concerns the target T5, ETV7 (Homo sapiens, UniProt Q9Y603 1-341).
T5 sequence: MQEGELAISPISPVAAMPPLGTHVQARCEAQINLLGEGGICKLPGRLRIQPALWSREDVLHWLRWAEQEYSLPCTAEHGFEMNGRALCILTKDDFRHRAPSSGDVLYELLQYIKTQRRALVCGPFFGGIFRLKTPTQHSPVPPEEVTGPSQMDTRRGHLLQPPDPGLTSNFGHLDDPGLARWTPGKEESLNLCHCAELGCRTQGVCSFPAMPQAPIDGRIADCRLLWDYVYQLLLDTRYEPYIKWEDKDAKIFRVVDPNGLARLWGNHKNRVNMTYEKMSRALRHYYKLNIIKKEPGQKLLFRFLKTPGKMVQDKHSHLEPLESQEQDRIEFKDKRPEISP
The settings on record: protein: recombinant; tags: N-terminal GST; dsDNA, one strand shown. The procedure, abridged: as §1

The target in a further experiment is T6, ETV3 (Homo sapiens, UniProt P41162-2 1-143).
T6 sequence: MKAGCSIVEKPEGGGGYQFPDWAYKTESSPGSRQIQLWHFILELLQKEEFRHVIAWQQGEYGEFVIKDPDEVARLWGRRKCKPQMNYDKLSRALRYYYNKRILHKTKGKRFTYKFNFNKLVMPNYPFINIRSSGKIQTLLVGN
To be noted: protein: recombinant; tags: N-terminal GST; dsDNA, one strand shown. The procedure, abridged: as §1

The target of a further experiment is ETV6 (Homo sapiens, UniProt P41212 1-452). To be noted: protein: recombinant; tags: N-terminal GST; dsDNA, one strand shown. The gist of the method:
as §1

The next experiment has as its target T7, GABPA (Homo sapiens, UniProt Q06546 1-454).
T7 sequence: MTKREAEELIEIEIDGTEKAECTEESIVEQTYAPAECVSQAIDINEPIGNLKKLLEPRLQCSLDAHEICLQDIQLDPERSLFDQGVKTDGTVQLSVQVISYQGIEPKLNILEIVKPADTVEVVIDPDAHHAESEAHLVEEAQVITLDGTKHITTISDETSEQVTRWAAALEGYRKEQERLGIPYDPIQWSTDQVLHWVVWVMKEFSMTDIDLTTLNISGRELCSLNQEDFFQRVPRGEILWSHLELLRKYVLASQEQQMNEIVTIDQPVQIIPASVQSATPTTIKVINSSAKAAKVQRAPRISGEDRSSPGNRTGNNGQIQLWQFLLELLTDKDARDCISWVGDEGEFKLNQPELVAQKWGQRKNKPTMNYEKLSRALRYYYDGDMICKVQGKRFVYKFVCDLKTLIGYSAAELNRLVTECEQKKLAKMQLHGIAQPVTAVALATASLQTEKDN
To be noted: protein: recombinant; tags: N-terminal GST; dsDNA, one strand shown. The procedure, abridged:
as §1

The next experiment deals with ELF1 (Homo sapiens, UniProt P32519 1-619). The settings on record: protein: recombinant; tags: N-terminal GST; dsDNA, one strand shown. The procedure, abridged:
as §1

The target of a further experiment is T8, EHF (Homo sapiens, UniProt Q9NZC4 1-300).
T8 sequence: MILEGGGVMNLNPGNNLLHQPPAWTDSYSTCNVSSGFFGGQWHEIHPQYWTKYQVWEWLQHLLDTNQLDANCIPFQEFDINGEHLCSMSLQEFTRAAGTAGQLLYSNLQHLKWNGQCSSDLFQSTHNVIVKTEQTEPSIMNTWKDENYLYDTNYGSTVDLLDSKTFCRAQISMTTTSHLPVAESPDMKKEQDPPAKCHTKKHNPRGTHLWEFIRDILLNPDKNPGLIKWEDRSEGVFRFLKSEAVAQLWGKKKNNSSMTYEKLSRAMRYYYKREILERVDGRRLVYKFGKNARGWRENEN
To be noted: protein: recombinant; tags: N-terminal GST; dsDNA, one strand shown. The procedure, abridged:
as §1

The next experiment concerns the target SPI1 (Homo sapiens, UniProt P17947 1-270). To be noted: protein: recombinant; tags: N-terminal GST; dsDNA, one strand shown. The gist of the method: as §1
The next experiment addresses T9, SPIC (Homo sapiens, UniProt Q8N5J4 1-248).
T9 sequence: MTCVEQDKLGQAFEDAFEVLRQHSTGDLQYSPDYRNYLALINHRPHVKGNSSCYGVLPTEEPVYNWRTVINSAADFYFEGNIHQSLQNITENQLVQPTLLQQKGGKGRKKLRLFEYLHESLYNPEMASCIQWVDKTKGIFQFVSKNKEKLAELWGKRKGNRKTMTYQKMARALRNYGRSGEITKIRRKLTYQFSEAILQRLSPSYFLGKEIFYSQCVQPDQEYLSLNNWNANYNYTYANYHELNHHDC
To be noted: protein: recombinant; tags: N-terminal GST; dsDNA, one strand shown. The procedure, abridged: as §1

In a further experiment the target is T10, ELK4 (Homo sapiens, UniProt P28324-2 1-405).
T10 sequence: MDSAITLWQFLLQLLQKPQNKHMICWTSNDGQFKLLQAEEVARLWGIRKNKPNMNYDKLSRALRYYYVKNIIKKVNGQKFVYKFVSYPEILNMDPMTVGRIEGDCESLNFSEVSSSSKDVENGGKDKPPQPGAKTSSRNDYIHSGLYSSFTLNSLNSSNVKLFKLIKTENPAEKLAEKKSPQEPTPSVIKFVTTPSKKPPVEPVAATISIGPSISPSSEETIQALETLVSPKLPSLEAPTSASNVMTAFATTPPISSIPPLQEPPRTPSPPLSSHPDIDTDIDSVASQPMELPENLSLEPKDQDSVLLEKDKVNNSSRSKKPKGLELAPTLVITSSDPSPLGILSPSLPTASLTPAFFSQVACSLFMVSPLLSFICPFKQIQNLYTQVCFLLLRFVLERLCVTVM
To be noted: protein: recombinant; tags: N-terminal GST; dsDNA, one strand shown. The procedure, abridged: as §1

ELF4, sequence (Q99607 whole entry): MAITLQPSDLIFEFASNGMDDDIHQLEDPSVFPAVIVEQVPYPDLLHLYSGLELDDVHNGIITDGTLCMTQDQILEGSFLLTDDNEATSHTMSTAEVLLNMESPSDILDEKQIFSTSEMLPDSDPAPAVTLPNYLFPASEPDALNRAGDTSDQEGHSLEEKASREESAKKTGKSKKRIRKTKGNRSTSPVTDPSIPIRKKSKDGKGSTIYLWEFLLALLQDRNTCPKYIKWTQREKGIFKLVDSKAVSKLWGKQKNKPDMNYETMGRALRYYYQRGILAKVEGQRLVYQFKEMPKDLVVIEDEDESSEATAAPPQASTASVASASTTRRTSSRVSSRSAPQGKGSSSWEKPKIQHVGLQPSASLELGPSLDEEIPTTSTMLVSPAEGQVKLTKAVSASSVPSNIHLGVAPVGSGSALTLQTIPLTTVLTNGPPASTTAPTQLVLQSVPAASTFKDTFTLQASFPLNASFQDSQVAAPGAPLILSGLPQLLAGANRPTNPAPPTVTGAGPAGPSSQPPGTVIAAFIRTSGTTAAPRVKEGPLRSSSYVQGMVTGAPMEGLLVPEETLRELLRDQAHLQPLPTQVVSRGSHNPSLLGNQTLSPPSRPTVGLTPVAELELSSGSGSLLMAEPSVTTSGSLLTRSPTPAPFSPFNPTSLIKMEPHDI
ETV6, sequence (P41212 whole entry): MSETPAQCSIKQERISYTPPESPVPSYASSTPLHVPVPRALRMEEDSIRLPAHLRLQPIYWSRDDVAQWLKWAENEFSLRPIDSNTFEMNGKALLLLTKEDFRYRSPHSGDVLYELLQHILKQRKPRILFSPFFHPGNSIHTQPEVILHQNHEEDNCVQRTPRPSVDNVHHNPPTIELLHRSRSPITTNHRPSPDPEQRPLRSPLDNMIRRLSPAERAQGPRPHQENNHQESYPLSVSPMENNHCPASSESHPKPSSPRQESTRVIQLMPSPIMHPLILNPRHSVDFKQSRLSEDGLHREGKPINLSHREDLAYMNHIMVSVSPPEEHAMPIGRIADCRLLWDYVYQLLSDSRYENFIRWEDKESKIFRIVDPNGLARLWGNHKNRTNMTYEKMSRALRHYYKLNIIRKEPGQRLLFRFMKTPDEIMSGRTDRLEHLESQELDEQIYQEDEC
ELF1, sequence (P32519 whole entry): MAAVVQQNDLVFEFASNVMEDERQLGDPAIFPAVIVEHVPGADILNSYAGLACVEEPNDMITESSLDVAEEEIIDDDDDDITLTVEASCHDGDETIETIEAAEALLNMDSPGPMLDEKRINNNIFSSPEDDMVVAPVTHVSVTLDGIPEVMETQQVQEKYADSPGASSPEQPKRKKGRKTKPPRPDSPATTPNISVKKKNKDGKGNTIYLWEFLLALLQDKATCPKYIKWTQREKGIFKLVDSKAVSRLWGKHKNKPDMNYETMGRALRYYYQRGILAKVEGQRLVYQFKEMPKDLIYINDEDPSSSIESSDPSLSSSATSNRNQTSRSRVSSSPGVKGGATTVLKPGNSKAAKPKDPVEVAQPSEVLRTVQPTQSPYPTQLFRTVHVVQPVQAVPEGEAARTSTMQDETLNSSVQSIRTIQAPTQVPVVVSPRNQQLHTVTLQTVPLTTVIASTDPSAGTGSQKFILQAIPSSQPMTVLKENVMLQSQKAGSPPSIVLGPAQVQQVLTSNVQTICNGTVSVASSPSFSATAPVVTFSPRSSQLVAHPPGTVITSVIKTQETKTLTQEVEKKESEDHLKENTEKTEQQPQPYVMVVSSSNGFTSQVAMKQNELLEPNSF

For the sequence AGAAAC, the binding signal in the experiment with FLI1 was 1.04 fold enrichment (6-mer frequency, TF over GST control); in the experiment with ELK1, 1.02 fold enrichment (6-mer frequency, TF over GST control); with HSF1, 1.78 fold enrichment (6-mer frequency, TF over GST control); in the experiment with ELF4, 1.01 fold enrichment (6-mer frequency, TF over GST control); with ELF3 it was 1.02 fold enrichment (6-mer frequency, TF over GST control); with ERF it was 1.05 fold enrichment (6-mer frequency, TF over GST control). Also, the binding signal is 1.16 fold enrichment (6-mer frequency, TF over GST control) with ETV7; 1.01 fold enrichment (6-mer frequency, TF over GST control) with ETV3; 1.03 fold enrichment (6-mer frequency, TF over GST control) with ETV6.

For CACCTA, the binding signal with FLI1 is 1.06 fold enrichment (6-mer frequency, TF over GST control); in the experiment with ELK1, 1.01 fold enrichment (6-mer frequency, TF over GST control); with GABPA, 1.04 fold enrichment (6-mer frequency, TF over GST control); with ELF1 it was 1.02 fold enrichment (6-mer frequency, TF over GST control); with EHF it was 1.05 fold enrichment (6-mer frequency, TF over GST control); in the experiment with SPI1, 1.03 fold enrichment (6-mer frequency, TF over GST control). For the same sequence, the binding signal in the experiment with SPIC is 1.09 fold enrichment (6-mer frequency, TF over GST control); in the experiment with ELF4 it was 1.1 fold enrichment (6-mer frequency, TF over GST control); with ELK4 it was 1 fold enrichment (6-mer frequency, TF over GST control); with ELF3 it was 1.18 fold enrichment (6-mer frequency, TF over GST control); in the experiment with ERF, 1.06 fold enrichment (6-mer frequency, TF over GST control); in the experiment with ETV7, 1.08 fold enrichment (6-mer frequency, TF over GST control). For the same sequence, in the experiment with ETV6, the binding signal is 1.02 fold enrichment (6-mer frequency, TF over GST control).
